# Assay outcomes deposited in PubChem by National Center for Advancing Translational Sciences (NCATS).
# IL-1B inflam inh – inflammasome signaling inhibition, IL-1 beta readout; actives 4.7% (n = 360,000); activity change, % at 57.5 µM; THP-1 LPS/ATP IL-1B secretion, AlphaLISA, 16 h; hits give low values; in the data active = activity change below about -50%; inconclusive = mostly about -30% to -49%
#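 Secreted IL-1B measured by AlphaLISA bead assay after 16 h compound exposure of THP-1 cells; compounds (final up to 57.5 uM) added 1 h before LPS (250 ng/mL) and ATP (1.25 mM) stimulation; lower signal means less secretion.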
# DT40 TDP1 no CPT – qHTS for Inhibitors of human tyrosyl-DNA phosphodiesterase 1 (TDP1): qHTS in cells in absence of CPT. DT40 Tdp1-/- hTDP1 cells, no CPT, ATP luminescence, 48 h. Potency, µM (series often up to 46.2 µM), for the others: at the highest dose activity change, negative = growth inhibition, usual class: inhibitors. actives 15% (n = 420,000); note: potency is the fitted concentration of half-maximal effect; nearly all actives have a fitted effect of over 55% in size
#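 Luminescent ATP content (CellTiter-Glo) served as the growth readout. Knockout chicken DT40 cells expressing human TDP1 were exposed to compounds without camptothecin for a minimum 48 hr at 37 °C.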
# DT40 TDP1 CPT – DT40-hTDP1 cell growth loss with CPT. chicken DT40 Tdp1-/-;hTDP1 cells + 20 nM CPT, ATP luminescence, 48 h. Potency, µM (top dose mostly 46.2 µM), inactives show at the highest dose activity change, negative = growth inhibition, most hits filed as inhibitors. actives 12% (n = 420,000); note: potency is the fitted concentration of half-maximal effect; nearly all actives have a fitted effect of over 55% in size
#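 Chicken DT40 Tdp1-/- cells complemented with human TDP1, 400 cells/well, exposed to compounds plus 20 nM camptothecin for at least 48 h at 37 C; viability read as ATP content by CellTiter-Glo luminescence.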
# TDP1 block – blocks human tyrosyl-DNA phosphodiesterase 1; AID 485290; Q9NUW8; actives 0.28% (n = 350,000); recombinant TDP1, AlphaScreen DNA substrate cleavage; Potency, µM (highest dose often 130 µM), for inactives: at the top dose activity change, negative = inhibition, actives largely listed as inhibitors; note: potency is the fitted concentration of half-maximal effect; nearly all actives have a fitted effect of over 40% in size
# Target sequence (Q9NUW8 whole entry, looked up): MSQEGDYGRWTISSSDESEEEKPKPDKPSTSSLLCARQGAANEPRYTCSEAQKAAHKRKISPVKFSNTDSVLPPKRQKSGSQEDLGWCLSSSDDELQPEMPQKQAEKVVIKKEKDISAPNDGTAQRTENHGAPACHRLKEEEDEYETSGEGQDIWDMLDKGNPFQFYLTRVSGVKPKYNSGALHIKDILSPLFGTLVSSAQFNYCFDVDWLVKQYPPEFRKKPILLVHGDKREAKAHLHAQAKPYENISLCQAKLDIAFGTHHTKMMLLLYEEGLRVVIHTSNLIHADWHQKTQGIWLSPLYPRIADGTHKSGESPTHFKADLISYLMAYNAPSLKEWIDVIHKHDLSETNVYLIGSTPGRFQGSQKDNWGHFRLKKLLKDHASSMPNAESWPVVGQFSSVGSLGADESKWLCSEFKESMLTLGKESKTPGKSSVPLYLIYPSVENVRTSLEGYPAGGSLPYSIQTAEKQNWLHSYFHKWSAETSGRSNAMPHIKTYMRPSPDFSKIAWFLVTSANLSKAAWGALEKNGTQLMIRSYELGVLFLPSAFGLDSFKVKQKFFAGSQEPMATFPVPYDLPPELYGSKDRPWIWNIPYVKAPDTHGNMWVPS
#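 AlphaScreen read-out: signal falls as enzyme removes the 3' tyrosine-FITC from a 5'-biotinylated DNA oligo (15 nM, 5 min, RT). Enzyme was E. coli-made recombinant Tdp1 at 1 nM, exposed to compound for 15 min beforehand; beads 10 ug/ml, 10 min.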
# ELG1 repair inh – inhibitors of ELG1-dependent DNA repair in HEK293T cells; HEK293T ELG1-luciferase reporter, luminescence, 16 h; DNA damage induced by 5-fluorouridine; AID 504467; Potency, µM (highest dose often 46.1 µM), for inactives: at the top dose activity change, negative = inhibition, usual class: inhibitors; actives 2.3% (n = 330,000); note: potency is the fitted concentration of half-maximal effect; nearly all actives have a fitted effect of over 55% in size
#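 HEK293T cells expressing luciferase-tagged ELG1 (2,000/well) received 5-Fluorouridine plus compound or DMSO for 16 hr at 37 °C. Luciferase was read by ONE-Glo luminescence after 30 min at room temperature.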
# Giardia kill – Giardia lamblia killing; actives 0.15% (n = 340,000); AID 540267; Giardia lamblia trophozoite viability; activity change, % at 7.66 µM, hits read low; in the data active = activity change below about -80%; inconclusive = between about -30% and that limit;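 note: parasites exposed to compound for two days anaerobically before the ATP read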
#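 Media and compound were dispensed first, then trophozoites at 100 cells/well; plates sat 48 hrs at 37 deg C without oxygen before ATP luminescence reagent was added and read after 15-30 min at room temperature.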
# Starred values were filed as active, the others as inactive; ? = inconclusive; · = no result given; ! = not confirmed by another sample; [ ] = remark or other dose. Compounds with a hit are over-represented: about 19% of the library has one in this group of screens. Unless noted, calls come from the whole dose curve; as a rule, active = well fitted curve in the direction sought with a large enough effect; inconclusive = small, poorly fitted or top-dose-only effect, or another doubt; inactive = no such curve, though single readings can be large; an effect the other way counts as inactive or inconclusive. % is set by controls: 0 for no effect and ±100 for the full control effect.
SMILES,IL-1B inflam inh,DT40 TDP1 no CPT,DT40 TDP1 CPT,TDP1 block,ELG1 repair inh,Giardia kill
Cn1c(=O)c2c(ncn2CC(=O)Nc2cc(Cl)cc(Cl)c2)n(C)c1=O,·,?,?,0%[12.3 µM],·,·
c1ccc(COc2ccc(-c3cc4nc(NCc5ccc6c(c5)OCO6)ccn4n3)cc2)cc1,45,7.3µM*,18µM*,·,·,·
CCn1cc(Cl)c(C(=O)Nc2ccccc2C(N)=O)n1,-10,0%,-6%,4%,?,1
O=C(CNC(=O)OCc1ccccc1)NCC(=O)N1CCCC1C(=O)OCc1ccccc1 (stereo not given),-88*,-21%,?,2%,8%,-1
Cc1oc(-c2ccc(C(=O)Nc3ccc(F)cc3)cc2)nc1COc1ccccc1,·,?,?,0%,·,·
COc1ccc(CCNC(=O)c2ccc3c(c2)CCN3S(=O)(=O)c2ccccc2)cc1,·,21µM*,3.7µM*,0%,·,·
CC(=O)c1c(C)[nH]c(C(=O)OCC(=O)NCCC2=CCCCC2)c1C,6,?,?,1%,-14%,-13
Cc1ccc(Nc2nc(CSc3nnnn3C)cs2)cc1,-5,?,-20%,4%,?,-5
Cc1cc(OCC(=O)Nc2sc3c(c2C(N)=O)CCCC3)ccc1C(C)C,·,-19%,0%,1%[12.3 µM],·,·
O=C1C(c2ccc(F)cc2)N(Cc2ccc3c(c2)OCO3)C(=O)CN1C1CCCCCC1 (stereo not given),-14,15µM*,?,8%,-12%,-2
CCOC(=O)[C@]12CCCC=C1N(Cc1cccc3ccccc13)C(=O)[C@H](CC(=O)NCc1cccc3ccccc13)C2,-6,?,?,·,·,·
CCN(CC)CCCNC(=O)c1cc2c(-c3cccc(OC)c3)nn(C)c2s1,?,15µM*,?,·,?,7
O=C(CN1C(=O)NC2(CCc3ccccc32)C1=O)c1ccc(Br)cc1 (stereo not given),-59*,-26%,?,6%,-9%,35
CC1CCCCC1NC(=O)Cc1ccc(S(=O)(=O)N2CCOCC2)s1 (stereo not given),19,?,?,·,17%,6
Cc1ccc(NC(=O)CN2C(=O)NC3(CCc4ccccc43)C2=O)cc1 (stereo not given),-18,10%,-15%,5%,6%,?
CO[C@H]1[C@H](NC(=O)c2ccco2)c2ccccc2C12CCN(Cc1ccc3cccc(F)c3n1)CC2,·,?,-2%[9.04 µM],·,·,·
COc1ccc(CNC(=O)C[C@H]2C[C@H](C(=O)N3CCOCC3)[C@@]3(C)c4[nH]c5cc(-c6ccco6)ccc5c4CCN3C2=O)cc1OC,-6,?,?,5%[56.1 µM],?,44
CCOc1nc(C#N)nc(N2CCCCC2)n1,-92*,15µM*,21µM*,5%,?,-3
O=C1CCCN2N=C(SCC(=O)Nc3cccc(C(F)(F)F)c3)SC2=N1,29,5.2µM*,4.6µM*,8%[0.0935 µM],-18%,-9
Cc1ccc(-c2nnc(NC(=O)c3ccc([N+](=O)[O-])o3)o2)c(C)c1,?,13µM*,16µM*,·,-16%,-81*
N#Cc1ccc(-c2ccccc2)nc1SCC(=O)c1cc2ccccc2oc1=O,10,?,23µM*,7%,20%,-15
Cc1cccc(-n2c(N)c(C(=O)NCCN3CCOCC3)c3nc4ccccc4nc32)c1,-64*,18µM*,?,0%,?,-6
O=[N+]([O-])c1ccc(S(=O)(=O)CC2CSc3nc4ccccc4n32)cc1 (stereo not given),57,12µM*,13µM*,0%,2%,7
Cc1ccc(CNc2nc(C)nc3sc4c(c23)CCC4)cc1,3,18µM*,23µM*,-3%,?,10
O=[N+]([O-])c1ccc(Cl)c(/C=N/N2CCN(Cc3ccccc3)CC2)c1,24,9%,-6%,12%,-12%,7
SMILES,IL-1B inflam inh,DT40 TDP1 no CPT,DT40 TDP1 CPT,TDP1 block,ELG1 repair inh,Giardia kill
O=C(NC(C(=O)c1ccccc1)N1CCCCC1)c1ccccc1 (stereo not given),-10,-20%,-2%,3%,?,-9
COc1ccc(-n2c(-c3ccc(Cl)cc3)c[n+]3c2CCc2ccccc2-3)cc1,-55*,2.3µM*,2.9µM*,2%,2.3µM*,-6
O=C(Nc1ccccc1)C(c1ccccc1)c1ccccc1,-11,-27%,-2%,·,4%,4
COc1ccccc1N1CCN(C(=O)C2CCN(C(=O)c3ccc(C(C)(C)C)cc3)CC2)CC1,-8,?,?,4%,-7%,2
C=CCNc1nc(-c2ccc(O)c(C(N)=O)c2)cs1,-7,18µM*,13µM*,8%,?,-4
CCCCCCn1c(=O)[nH]c2c(c1=O)CCC2,-1,1%,11%,·,0%,-8
Cc1ccc(NC(=S)N(CCN2CCCCC2)Cc2ccco2)cc1,?,16µM*,?,2%,7%,2
COc1ccccc1C1=CC(=O)C[C@H](c2ccc3c(c2)OCO3)C1,-5,18µM*,16µM*,-10%,0%,19
COc1ccc(Cl)cc1/C=C1/C(=O)ON=C1C,-9,?,?,·,9%,20
N#Cc1c(N)oc(-c2ccc3c(c2)OCO3)c1-c1ccc2c(c1)OCO2,-61*,-7%,0%,5%,3%,8
Cc1ccc(C(=O)N2CCN=C2SCc2ccc([N+](=O)[O-])cc2)cc1C,-85*,?,?,6%,?,20
CCCCCN(C(=O)CCC(=O)OCc1cc(C)ccc1C)c1c(N)n(CCCC)c(=O)[nH]c1=O,-63*,26µM*,23µM*,-6%,?,17
O=C(Nc1ccc(Br)cc1F)c1ccc2nsnc2c1,4,8.2µM*,?,1%,?,18
C/C(=N\Nc1nc(C)cc(-c2ccccc2)n1)c1ccc(O)cc1,-74*,4.6µM*,7.3µM*,·,?,-9
